According to PubChem BioAssay AID602314 (ICCB-Longwood Screening Facility, Harvard Medical School, 2012):
Values joined by “and” are separate entries in the source; they are usually repeats but may differ in a detail not shown here. Equal values may be shown once. The whole screen tested about 84,000 compounds, of which about 110 (0.13%) were called active. No stated cut-off is given here; in the data, active means inhibition above about 30% (passing the limit was not always enough); inactive means the rest. The entries come from a sample that favours actives as a whole. Some compounds were tested as several samples or in several runs, with calls that do not always agree.

System: MgrA (MarR family transcriptional regulator), Staphylococcus aureus Newman
Experiment: modulators of MgrA DNA binding – biochemical, S. aureus Newman, fluorescence polarization, primary screen (AID 602314);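 further: 0% = protein plus DNA without compound and 100% = DNA alone without protein; higher means less MgrA bound to DNA so lower polarization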
Settings: stronger effect = higher value, concentration not given here

inhibition, 104% (active) and 0.85% (inactive):
CC[N+](C)(CC)CCC[n+]1c(-c2ccccc2)c2cc(N)ccc2c2ccc(N)cc21

inhibition, inactive:
Cn1c(SCC(=O)NCc2ccc(Cl)cc2)nnc1-c1ccc(Cl)cc1 -0.25%, CSc1ncc(C(N)=O)c(N)n1 -4%, N=C1/C(=C\c2cccn2-c2ccc3ccccc3c2)C(=O)N=C2SC=NN12 4.5%, COc1ccc(CC(NC(C)=O)C(=O)O)c(Cl)c1OC (configuration not stated) -0.7%, CCn1cc(S(=O)(=O)Nc2cc(C)on2)cn1 -2.15%, Cc1c(CN2CCCCC2)c(O)n(CCO)c(=O)c1C#N -3.25%, O=C(NC1CC1)C1C2C=CC3(O2)C1C(=O)N(C1CC1)C3C(=O)NC1CCCCC1 (configuration not stated) 0.25%, Cc1nc(SCSc2nc3ccccc3s2)nc2c1CCCC2 0.6%, O=c1c2c3c(sc2ncn1Cc1nn[nH]n1)CCCC3 -0.2%, CCCc1c(C)nc2c(C)cccc2c1SCCC(=O)O 0%, O=C(NC1CCCCNC1=O)c1ccc(N2CCOCC2)nc1 (configuration not stated) -0.3%, O=C(N/N=C/C1CC=CCC1)c1ccccc1 (configuration not stated) 2.3%, O=S(=O)(c1ccc(Br)s1)N1CCCC1 2.65%, COc1cccc(CNn2cn[nH]c2=S)c1OCc1ccccc1 0.8%, O=C(O)c1ccc(Cl)cc1N=Cc1nc(-c2ccc(Br)cc2)oc1O -0.9%, CC(C)(C)C/C(=N/O)c1ccccc1 0.2%, O=C(c1cc(-c2ccccc2)c(C(F)(F)F)s1)N1CCCC1 -2.9%, CCN(C(=O)c1cccs1)c1cccc2ccccc12 -1.8%, Cc1ccc(-c2noc(CN(C)C(=O)Nc3ccc(Cl)cc3)n2)cc1 0.05%, CSc1ncnc2sc(-c3ccccc3)cc12 0.75%, O=C(CN1CCN(c2cccc(Cl)c2)CC1)c1ccc(Cl)cc1 6.3%, CCOC(=O)c1ccc(NC(=O)CC2C(=O)N(c3ccc(F)cc3)C(=O)N2Cc2cccs2)cc1 (configuration not stated) -1.9%, COC(=O)COc1ccccc1C#N 0.4%, S=C(Nc1ccc2[nH]ccc2c1)NC1CC2C=CC1C2 (configuration not stated) -0.05%, Cc1cc(C)c(C(=O)N2CCCCC2C)c(C)c1 (configuration not stated) -0.7%, Cc1ccc2c(c1)NC(c1cc(Cl)cc(Cl)c1O)c1cccn1-2 (configuration not stated) 0.6%, O=C(c1ccc(Br)cc1)c1cc2cc(Br)cc(Br)c2o1 1.1%, Cc1ccc(Nc2cc([Se]c3ccccc3)c(N)c3c2C(=O)c2ccccc2C3=O)cc1 -3.2%, CC1CN(S(=O)(=O)c2ccc3c4c(cccc24)C(=O)N3)CC(C)O1 (configuration not stated) 0.25%, CSc1n[nH]c(-c2ccc(Cl)cc2)c1C#N -2.1%, COc1ccccc1N1C(=O)NC(=O)/C(=C/c2cn(C(C)=O)c3ccccc23)C1=O 10.3%, COC(=O)c1ccc(C2NN=C(c3ccccc3)S2)cc1 (configuration not stated) 2.7%, COc1ccc(O)c(/C=N/NC(=O)c2ccn(Cc3ccc(Cl)cc3)n2)c1 2.4%, Cc1nc2ccc(C(=O)OCCC(F)(F)F)cc2[nH]1 -0.25%, Cc1cccc(NC(=O)c2cn(-c3ccccc3)nc2-c2cccnc2)c1 -3%, CN(C)c1ncnc2nc[nH]c12 0.75%, COc1ccccc1Nc1n[nH]c(=S)n1C(=O)c1cccs1 2.9%, CC1(C)COC(c2cccc(C#N)c2)OC1 -1.45%, Cc1cc(C)cc(C(=O)OCC(=O)Nc2cccc(C(F)(F)F)c2)c1 3.35%, O=[N+]([O-])c1cc(C(F)(F)F)cc([N+](=O)[O-])c1Oc1ccc(Cl)cc1Cl 3.2%, C=CCn1c(=O)c(C(=O)NCC2CCCN2CC)c(O)c2cc(OC)c(OC)cc21 (configuration not stated) -0.05%, CC1=C(C(=O)OCCOC(C)C)C(c2ccccc2OCc2ccccc2)NC(=O)N1 (configuration not stated) -4.9%, CCOC(=O)c1cccn1-c1ncc(C(F)(F)F)cc1Cl -1.2%, C=CCNC(=O)c1ccc(OCC=C)cc1 0.4%, COc1ccc(-c2ccc(/C=c3\sc4nc5cc(C)c(C)cc5n4c3=O)o2)c([N+](=O)[O-])c1 0.8%, C=CCNC(=O)c1cc(-c2ccccc2O)on1 0.8%, COc1ccc(Cl)c2c1NC(c1ccncc1)C1CC=CC21 (configuration not stated) 0%, O=c1[nH]c2ccccc2c(=O)n1NS(=O)(=O)c1ccc2ccccc2c1 1.35%, Cc1nc2onc(OCC(=O)OCc3ccccc3)c2c(C)c1C 0.6%, COc1cc(C2C3=C(CC(C)(C)CC3=O)OC3=C2C(=O)CC(C)(C)C3)c(Br)cc1OCC(=O)O 3.4%, O=C(c1cnn2c(C(F)F)cc(-c3ccccc3)nc12)N1CCCC1 -0.35%, Nc1ccccc1C(=O)Nc1ccc(Cl)cc1 -1.3%, C=CCNC(=O)c1cc(Br)cs1 0.6%, O=C1NC(=S)N(c2ccc(Br)cc2)C(=O)/C1=C/c1ccsc1 24.2%, CSc1ncc(Br)c(C(=O)O)n1 -4.9%, O=C(O)COc1ccc(NC(=O)c2ccccc2F)cc1 -2.2%, CC1CCCCN1C(=O)c1ccccc1F (configuration not stated) -1.4%, CC(=O)Oc1ccc(OC(C)=O)c2c1C1C=CC2CC1 -2.5%, Cn1c(SCC(=O)Nc2ccc(C(F)(F)F)cc2)nnc1-c1ccc2nonc2c1 -0.1%, CS(=O)(=O)c1nc2ccccc2[nH]1 -4.3%, Oc1[nH]c2ccccc2c1C=NCCC1=CCCCC1 5.65%
